Assay [1] deals with Cytochrome P450 2C19 (Homo sapiens) (UniProt P33261). Description: Cytochrome P450 Family 2 Subfamily C Member 19 (CYP2C19) small molecule antagonists: luciferase reporter qHTS assay (AID 1671197). Note: nearly all actives have a fitted effect of over 65% in size. Note: potency is the fitted concentration of half-maximal effect. The method in brief: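 P450-Glo CYP2C19 system: enzyme-substrate mix with compound 10 min at room temperature, then NADPH regeneration solution, 1 h at 37C. Proluciferin-to-luciferin conversion detected by luminescence after 20 min with detection reagent; ketoconazole as positive control.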
For orientation: Reporter assays use an easily measured gene product as a stand-in for the process of interest.

Assay [2] concerns the target Cytochrome P450 2C9 (Homo sapiens) (UniProt P11712). In words: Cytochrome P450 Family 2 Subfamily C Member 9 (CYP2C9) small molecule antagonists: luciferase reporter qHTS assay (AID 1671198). Note: nearly all actives have a fitted effect of over 50% in size. Note: potency is the fitted concentration of half-maximal effect. In short, it runs like this: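 CYP2C9 activity was measured with a P450-Glo proluciferin substrate. Enzyme–substrate mix was held with compound for 10 min at room temperature, then NADPH regeneration solution was added for 1 h at 37C. Luciferin product was read as luminescence.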

Assay [3] has as its target Voltage-gated inwardly rectifying potassium channel KCNH2 (Homo sapiens) (UniProt Q12809). In words: Human Ether-a-go-go-Related Gene (hERG) channel small molecule antagonists: fluorescence cell-based qHTS assay (AID 1671200).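 Note: hERG-expressing U2OS cells given a thallium stimulus after FluxOR II dye loading; series mostly up to about 77 µM; nearly all actives have a fitted effect of over 50% in size.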 In short, it runs like this: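 Thallium served as the potassium surrogate; its influx into dye-loaded U2OS cells carrying the channel was measured by fluorescence over 2 min.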
(hERG is a cardiac potassium channel; its block is linked to QT prolongation.)

In assay [4] the target is Cytochrome P450 3A4 (Homo sapiens) (UniProt P08684). In words: Cytochrome P450 Family 3 Subfamily A Member 4 (CYP3A4) small molecule antagonists: luciferase reporter qHTS assay (AID 1671201). Note: nearly all actives have a fitted effect of over 50% in size. Note: potency is the fitted concentration of half-maximal effect. In short, it runs like this: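 Relative luminescence units after 20 min with luciferin detection reagent served as read-out. Beforehand, CYP3A4 turned over a proluciferin substrate for 1 h at room temperature with NADPH regeneration, following 10 min compound preincubation.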

Assay [5] has as its target Cytochrome P450 1A2 (Homo sapiens) (UniProt P05177). In words: Cytochrome P450 Family 1 Subfamily A Member 2 (CYP1A2) small molecule antagonists: luciferase reporter qHTS assay (AID 1671199). Note: nearly all actives have a fitted effect of over 50% in size. Note: potency is the fitted concentration of half-maximal effect. In short, it runs like this: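 Quantitative high-throughput format using the P450-Glo CYP1A2 system. Reaction initiated by NADPH regeneration solution, 1 h at room temperature, then stopped with detection reagent; luminescence measured 20 min later.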

We go through 37 compounds from PubChem BioAssay (Tox21).

Each structure is given as a SMILES string. Where “and” joins values, the source holds several entries; their conditions need not be identical. Equal values may be shown once. Records with an inconclusive call do not appear. Some structures have more than one record in an assay (separate samples or runs), and their calls can disagree. Calls of active or inactive are those of the source. Calls come from the whole dose curve; as a rule, active = well fitted curve in the direction sought with a large enough effect in the repeat runs; inconclusive = weak or mixed curves; inactive = no such curve, though single readings can be large; an effect the other way counts as inactive or inconclusive.

Voltage-gated inwardly rectifying potassium channel KCNH2 (Homo sapiens), sequence (Q12809 whole entry, looked up): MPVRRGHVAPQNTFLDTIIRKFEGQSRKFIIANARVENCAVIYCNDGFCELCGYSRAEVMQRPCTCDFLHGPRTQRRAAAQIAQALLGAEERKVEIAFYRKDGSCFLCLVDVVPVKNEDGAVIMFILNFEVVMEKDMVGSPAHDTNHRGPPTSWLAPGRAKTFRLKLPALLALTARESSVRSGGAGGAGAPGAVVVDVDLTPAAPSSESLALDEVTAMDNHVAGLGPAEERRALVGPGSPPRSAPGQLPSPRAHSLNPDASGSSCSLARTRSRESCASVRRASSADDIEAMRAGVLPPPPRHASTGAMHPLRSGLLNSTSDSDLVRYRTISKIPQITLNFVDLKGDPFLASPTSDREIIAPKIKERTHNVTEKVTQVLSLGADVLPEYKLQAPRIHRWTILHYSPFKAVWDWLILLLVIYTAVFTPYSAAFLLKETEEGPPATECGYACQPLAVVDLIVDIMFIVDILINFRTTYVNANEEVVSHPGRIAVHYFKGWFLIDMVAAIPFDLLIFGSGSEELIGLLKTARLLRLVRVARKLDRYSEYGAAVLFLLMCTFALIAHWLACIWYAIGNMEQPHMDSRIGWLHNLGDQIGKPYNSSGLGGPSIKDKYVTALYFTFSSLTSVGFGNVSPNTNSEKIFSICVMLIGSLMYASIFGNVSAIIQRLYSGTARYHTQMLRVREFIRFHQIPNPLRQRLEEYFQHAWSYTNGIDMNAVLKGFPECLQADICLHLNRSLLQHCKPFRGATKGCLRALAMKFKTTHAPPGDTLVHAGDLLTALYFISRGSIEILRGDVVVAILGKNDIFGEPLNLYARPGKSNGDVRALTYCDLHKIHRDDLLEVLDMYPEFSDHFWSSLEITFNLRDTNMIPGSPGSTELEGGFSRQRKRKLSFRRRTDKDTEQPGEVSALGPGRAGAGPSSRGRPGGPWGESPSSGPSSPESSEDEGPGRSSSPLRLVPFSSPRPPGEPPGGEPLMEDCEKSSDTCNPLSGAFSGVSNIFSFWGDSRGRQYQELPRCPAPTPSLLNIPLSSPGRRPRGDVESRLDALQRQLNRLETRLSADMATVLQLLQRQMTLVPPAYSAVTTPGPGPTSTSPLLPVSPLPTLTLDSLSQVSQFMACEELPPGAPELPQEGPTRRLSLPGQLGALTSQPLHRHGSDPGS
Cytochrome P450 1A2 (Homo sapiens), sequence (P05177 whole entry, looked up): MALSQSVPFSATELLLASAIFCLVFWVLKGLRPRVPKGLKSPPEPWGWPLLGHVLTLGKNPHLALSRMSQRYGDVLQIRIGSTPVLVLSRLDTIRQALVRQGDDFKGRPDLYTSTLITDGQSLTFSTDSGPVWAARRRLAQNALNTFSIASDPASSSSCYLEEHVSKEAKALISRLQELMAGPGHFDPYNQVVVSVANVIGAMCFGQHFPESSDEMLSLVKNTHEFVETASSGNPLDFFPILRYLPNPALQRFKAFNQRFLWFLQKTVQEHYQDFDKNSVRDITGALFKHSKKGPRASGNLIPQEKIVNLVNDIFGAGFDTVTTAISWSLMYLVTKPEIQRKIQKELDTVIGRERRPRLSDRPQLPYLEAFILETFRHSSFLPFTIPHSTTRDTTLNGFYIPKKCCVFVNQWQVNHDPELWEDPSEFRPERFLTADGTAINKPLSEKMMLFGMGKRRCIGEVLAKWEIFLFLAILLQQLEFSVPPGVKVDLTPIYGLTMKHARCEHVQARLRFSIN
Cytochrome P450 3A4 (Homo sapiens), sequence (P08684 whole entry, looked up): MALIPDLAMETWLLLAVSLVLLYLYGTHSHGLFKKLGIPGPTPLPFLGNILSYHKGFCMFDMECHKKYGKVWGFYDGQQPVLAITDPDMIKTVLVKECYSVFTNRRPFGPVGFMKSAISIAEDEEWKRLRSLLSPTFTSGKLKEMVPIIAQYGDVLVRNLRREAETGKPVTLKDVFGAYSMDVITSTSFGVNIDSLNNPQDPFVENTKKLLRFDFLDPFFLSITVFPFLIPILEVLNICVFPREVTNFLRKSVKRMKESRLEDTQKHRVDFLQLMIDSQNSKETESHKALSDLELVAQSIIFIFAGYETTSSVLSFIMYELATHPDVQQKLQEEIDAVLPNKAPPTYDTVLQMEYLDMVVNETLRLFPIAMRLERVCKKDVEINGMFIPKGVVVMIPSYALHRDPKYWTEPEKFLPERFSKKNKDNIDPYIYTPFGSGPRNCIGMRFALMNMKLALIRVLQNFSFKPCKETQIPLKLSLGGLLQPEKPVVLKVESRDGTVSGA
Cytochrome P450 2C19 (Homo sapiens), sequence (P33261 whole entry, looked up): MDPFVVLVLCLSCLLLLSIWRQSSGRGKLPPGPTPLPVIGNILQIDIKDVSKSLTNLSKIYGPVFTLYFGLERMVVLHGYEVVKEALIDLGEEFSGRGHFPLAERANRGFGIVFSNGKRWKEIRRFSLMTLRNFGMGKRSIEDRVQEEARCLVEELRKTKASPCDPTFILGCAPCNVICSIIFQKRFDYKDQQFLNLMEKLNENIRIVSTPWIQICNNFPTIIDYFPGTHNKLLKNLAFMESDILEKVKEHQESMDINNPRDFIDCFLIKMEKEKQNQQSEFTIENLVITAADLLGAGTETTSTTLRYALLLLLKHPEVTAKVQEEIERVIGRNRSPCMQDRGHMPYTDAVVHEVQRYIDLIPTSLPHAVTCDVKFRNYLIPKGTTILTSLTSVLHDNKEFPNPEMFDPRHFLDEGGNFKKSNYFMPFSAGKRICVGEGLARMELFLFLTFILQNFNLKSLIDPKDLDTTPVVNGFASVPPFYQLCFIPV
Cytochrome P450 2C9 (Homo sapiens), sequence (P11712 whole entry, looked up): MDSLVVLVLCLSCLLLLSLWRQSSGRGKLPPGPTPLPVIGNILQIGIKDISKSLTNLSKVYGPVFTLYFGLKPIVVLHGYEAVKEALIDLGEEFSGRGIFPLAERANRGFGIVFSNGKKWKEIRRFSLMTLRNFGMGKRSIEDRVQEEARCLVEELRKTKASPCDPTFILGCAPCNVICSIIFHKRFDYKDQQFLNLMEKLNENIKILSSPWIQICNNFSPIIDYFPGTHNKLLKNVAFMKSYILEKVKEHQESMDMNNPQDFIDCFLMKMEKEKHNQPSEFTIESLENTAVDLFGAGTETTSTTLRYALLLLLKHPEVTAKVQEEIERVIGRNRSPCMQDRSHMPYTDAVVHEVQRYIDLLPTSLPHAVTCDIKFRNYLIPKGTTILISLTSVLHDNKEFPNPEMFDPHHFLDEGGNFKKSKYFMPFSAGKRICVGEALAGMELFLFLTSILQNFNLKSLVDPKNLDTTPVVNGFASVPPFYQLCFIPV

Consider `Nc1nc2ncc(CNc3ccc(C(=O)N[C@@H](CCC(=O)O)C(=O)O)cc3)nc2c(=O)[nH]1`, for which the Potency in assay [1] was 56.4 µM (active) and inactive. Also, the Potency entry in assay [2], in assay [3] and in assay [4] was “inactive” in each case.
Consider `OCC1CCCO1` (stereo not given), for which the Potency in assay [1] was 40.7 µM (active) and inactive. Besides, the Potency entry in assay [5], in assay [3] and in assay [4] was “inactive” in each case.
`C[C@@H](O)[C@H]1C(=O)N2C(C(=O)O)=C(S[C@@H]3CN[C@H](C(=O)N(C)C)C3)[C@H](C)[C@H]12`: the Potency result in assay [1], in assay [3] and in assay [4] was “inactive” throughout. The Potency in assay [5] is 15.5 µM (active) and inactive.
As to `CCCCCCC(C)(C)S`, the Potency is 22.6 µM (active) and inactive in assay [1]; 32 µM (active) and inactive in assay [2]. Also, the Potency entry in assay [3] and in assay [4] was “inactive” in each case.
With `CCOC(=O)C1OC1c1ccccc1` (stereo not given), the Potency in assay [1] is 36.3 µM (active); in assay [5] it was 32.4 µM (active) and 22.4 µM (active). Moreover, the Potency result in assay [3] and in assay [4] was “inactive” in each case.
As to `CC1(C)CC(N=C=O)CC(C)(CN=C=O)C1` (stereo not given), the Potency in assay [1] was 18.1 µM (active) and inactive; in assay [4], 4.05 µM (active) and 2 µM (active). Moreover, the Potency entry in assay [5] and in assay [3] was “inactive” throughout.
Take `C/C=C(C)/C=C/C=C(C)C`: the Potency in assay [1] was 70.2 µM (active) and 79.6 µM (active); in assay [5], 39.9 µM (active); in assay [4] it was 31.3 µM (active) and 35.6 µM (active).
For the compound `CCCCC(CC)COC(=O)/C=C\C(=O)OCC(CC)CCCC` (stereo not given), the Potency is 39.9 µM (active) and 71 µM (active) in assay [1]; 39.9 µM (active) in assay [2]; 35.6 µM (active) in assay [5]; 5.64 µM (active) in assay [4].
For `CCCCCCCCCCC=CC1CC(=O)OC1=O` (stereo not given), the Potency in assay [1] was 45 µM (active) and inactive; in assay [2], 71.4 µM (active) and 39.9 µM (active). Further, the Potency result in assay [5] and in assay [4] was “inactive” in each case.
`CC(C)(CO)COC(=O)C(C)(C)CO`: the Potency in assay [1] was 8.94 µM (active) and 39.9 µM (active). Besides, the Potency entry in assay [5] and in assay [4] was “inactive” each time.
Consider `Cn1c([N+](=O)[O-])cnc1COC(N)=O`, for which the Potency entry in assay [1], in assay [2], in assay [5] and in assay [4] was “inactive” in each case.
As for `OCC#CCO`, in assay [1], the Potency was 57.2 µM (active) and inactive. Moreover, the Potency result in assay [2], in assay [5] and in assay [4] was “inactive” in each case.
`CC[Si](OC(C)=O)(OC(C)=O)OC(C)=O`: the Potency in assay [1] is 50.2 µM (active) and inactive; in assay [2] it was 71 µM (active) and inactive; in assay [4] it was 3.17 µM (active) and 35.6 µM (active). The Potency entry in assay [5] was “inactive”.
As for `CC(C)Cc1ccccc1`, the Potency result in assay [1], in assay [2], in assay [5] and in assay [4] was “inactive” throughout.
Turning to `CS(=O)(=O)c1ccc([C@@H](O)[C@@H](CO)NC(=O)C(Cl)Cl)cc1`, the Potency in assay [1] is 28.6 µM (active) and 17.4 µM (active). The Potency entry in assay [2], in assay [5] and in assay [4] was “inactive” each time.
Consider `COC(=O)c1ccccc1O`, for which the Potency in assay [1] was 35.7 µM (active) and inactive; in assay [5], 6.35 µM (active). The Potency entry in assay [2] and in assay [4] was “inactive” each time.
On to `O=[N+]([O-])c1cc(N(CCO)CCO)ccc1NCCO`, for which the Potency in assay [1] was 22.4 µM (active) and 39.9 µM (active); in assay [2], 35.5 µM (active) and 39.9 µM (active); in assay [5], 35.5 µM (active) and 35.6 µM (active); in assay [4], 35.5 µM (active) and 39.9 µM (active).
As to `Cc1cc(=O)[nH]c(C(C)C)n1`, the Potency entry in assay [1], in assay [2] and in assay [4] was “inactive” each time.
With `ClC1=C(Cl)C(Cl)(Cl)C(Cl)=C1Cl`, the Potency result in assay [1], in assay [5], in assay [3] and in assay [4] was “inactive” each time.
On to `O=Nc1ccc(O)cc1`, for which the Potency is 17.4 µM (active) in assay [1]; 31 µM (active) and 39.9 µM (active) in assay [5]. In addition, the Potency result in assay [4] is “inactive”.
With `Oc1ccc2ccccc2c1`, the Potency entry in assay [3] is “inactive”.
With `O=C(c1ccc(O)cc1)c1ccc(O)cc1O`, the Potency was 32.1 µM (active) and inactive in assay [1]; 28.6 µM (active) and 35.6 µM (active) in assay [5]; 7.18 µM (active) and 22.4 µM (active) in assay [4]. Further, the Potency entry in assay [2] was “inactive”.
For the compound `CCCCCCCCCCCCOCC1CO1` (stereo not given), the Potency is 60.4 µM (active) in assay [1] and 63.4 µM (active) in assay [5]. Besides, the Potency result in assay [2] and in assay [4] was “inactive” in each case.
In the case of `Cc1ccc(N)c(S(=O)(=O)O)c1`, the Potency in assay [1] is 71.9 µM (active) and inactive; in assay [2], 45.4 µM (active). The Potency result in assay [3] and in assay [4] was “inactive” in each case.
In the case of `O=S(=O)(O)CCS`, the Potency result in assay [1], in assay [5], in assay [3] and in assay [4] was “inactive” throughout.
Turning to `COC(=O)Nc1nc2ccc(Sc3ccccc3)cc2[nH]1`, the Potency in assay [1] was 25.2 µM (active) and inactive; in assay [5], 12.6 µM (active). The Potency result in assay [3] and in assay [4] was “inactive” in each case.
Turning to `NCCc1ccc(O)c(O)c1`, the Potency in assay [1] is 71.2 µM (active) and inactive. The Potency entry in assay [2], in assay [3] and in assay [4] was “inactive” each time.
On to `CCCCOCCO`, for which the Potency entry in assay [1], in assay [2] and in assay [4] was “inactive” throughout.
For `CC(=O)[C@@]1(O)CC[C@H]2[C@@H]3CCC4=CC(=O)CC[C@]4(C)[C@H]3CC[C@@]21C`, the Potency result in assay [3] was “inactive”.
On to `CCCCC(CC)C(=O)OCCOCCOCCOC(=O)C(CC)CCCC` (stereo not given), for which the Potency is 40.4 µM (active) and 17.8 µM (active) in assay [1]; 25.5 µM (active) and 7.96 µM (active) in assay [2]; 7.18 µM (active) and 8.94 µM (active) in assay [4]. In assay [3], the Potency entry is “inactive”.
Take `CC(C)n1c(/C=C/[C@@H](O)C[C@@H](O)CC(=O)O)c(-c2ccc(F)cc2)c2ccccc21`: the Potency result in assay [1], in assay [3] and in assay [4] was “inactive” in each case.
As for `OC[C@@H](O)[C@@H](O)[C@H](O)[C@@H](O)CO`, the Potency result in assay [1], in assay [2], in assay [5] and in assay [4] was “inactive” in each case.
With `CCCCC(CC)COC(C)=O` (stereo not given), the Potency result in assay [1], in assay [2], in assay [5] and in assay [4] was “inactive” in each case.
With `OC[C@@H](O)[C@H](O)[C@H](O)[C@@H](O)CO`, the Potency result in assay [1], in assay [2], in assay [5] and in assay [4] was “inactive” each time.
For the compound `Clc1cc(Cl)c(Cl)cc1Cl`, the Potency entry in assay [1], in assay [2], in assay [3] and in assay [4] was “inactive” throughout.
Consider `CNC[C@H](O)[C@@H](O)[C@H](O)[C@H](O)CO`, for which the Potency result in assay [1], in assay [5], in assay [3] and in assay [4] was “inactive” throughout.
For the compound `Oc1ccc(OCc2ccccc2)cc1`, the Potency was 34.8 µM (active) and 8.71 µM (active) in assay [1]; 19.6 µM (active) and 15.5 µM (active) in assay [5]. The Potency result in assay [4] is “inactive”.
